Assay outcomes as filed in PubChem.
Compounds with a hit are over-represented: about 1.5% of the library has one in this group of screens.
MCL1 BIM primary = inhibitors of human MCL1 binding to BIM-BH3 peptide. hit rate 0.68% among 320,000. GST-MCL1 / FITC-Bim-BH3 fluorescence polarization. inhibition, % at 10.9 µM. AID 2057;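 active means inhibition above the mean inhibition of all tested compounds plus 3 SD, set per campaign, cut at about 40% in these data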;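 further: 0% = DMSO wells and 100% = unlabeled Bim-BH3 peptide control; higher means more loss of mP so more displacement of Bim peptide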
Target sequence (Q07820 whole entry, looked up): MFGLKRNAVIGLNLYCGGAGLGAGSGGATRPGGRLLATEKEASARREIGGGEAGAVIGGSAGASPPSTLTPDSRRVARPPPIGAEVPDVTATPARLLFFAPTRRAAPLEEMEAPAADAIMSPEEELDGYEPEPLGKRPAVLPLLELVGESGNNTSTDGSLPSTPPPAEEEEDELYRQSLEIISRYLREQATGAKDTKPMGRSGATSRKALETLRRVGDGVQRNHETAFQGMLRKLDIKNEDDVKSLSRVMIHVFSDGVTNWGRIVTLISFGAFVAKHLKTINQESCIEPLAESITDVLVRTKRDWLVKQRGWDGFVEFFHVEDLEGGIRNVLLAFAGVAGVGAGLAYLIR
GLD-1 TGE inh = GLD-1-TGE RNA interaction inhibition (C. elegans); Q17339; purified GLD-1 + fluorescein TGE RNA, fluorescence polarization; inhibition, % at 5.96 µM; hit rate 0.44% among 320,000; AID 2280;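 active means percent inhibition above a per-plate cutoff, the plate mean of test compounds plus 3 SD, cut at about 30% in these data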;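 further: 0% = DMSO wells with GLD-1 and probe and 100% = wells lacking GLD-1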
BCLXL inh = Bcl-xL (human) inhibition. Q07817. GST-Bcl-xL / FITC-Bim BH3 peptide fluorescence polarization. inhibition, % at 10.9 µM. hit rate 0.7% among 320,000;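 active means inhibition above the mean of all tested compounds plus 3 SD, cutoff set per campaign, cut at about 30% in these data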;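 further: 0% = DMSO wells and 100% = unlabeled Bim-BH3 peptide competitor; inhibitors lower millipolarization by displacing the labeled peptide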
Target sequence (Q07817 whole entry, looked up): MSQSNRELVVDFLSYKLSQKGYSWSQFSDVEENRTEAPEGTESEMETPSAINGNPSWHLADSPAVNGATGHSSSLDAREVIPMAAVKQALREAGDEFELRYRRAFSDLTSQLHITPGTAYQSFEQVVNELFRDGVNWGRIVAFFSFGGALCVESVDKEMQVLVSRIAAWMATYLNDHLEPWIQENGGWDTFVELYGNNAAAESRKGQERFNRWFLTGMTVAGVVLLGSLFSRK
MEX-5 binding = C. elegans MEX-5 TCR-2 RNA binding activity | AID 1832 | MEX-5/FITC-TCR2 RNA binding, fluorescence polarization; stronger effect = lower value | activity score (negative = inhibition of binding), % at 10 µM | hit rate 0.38% among 300,000;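 active means inhibition past about -25% in most replicates, and total fluorescence under double the plate's negative control median, limit read from the data; inconclusive means replicates evenly split on the limit, or fluorescence at least double controls; inactive means too little inhibition in most replicates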;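 further: 0% = DMSO and -100% = 5 µM competing unlabeled TCR2 RNA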
E coli Lon inh = E. coli protease La inhibition. P0A9M0. purified E. coli Lon protease, fluorescence polarization. inhibition, % at 7.94 µM. hit rate 0.42% among 360,000; in the data active means inhibition above about 13%, passing the limit was not always enough;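 further: 0% = enzyme with probe and DMSO and 100% = no enzyme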
EBV gp42 block = EBV gp42 inhibition. Q1HVG2. Fluorescence polarization binding assay, mP read-out. inhibition, % (tested at 21.74 µM). hit rate 0.42% among 220,000; in the data active means inhibition above about 50%
Bcl-xL conf = counter-screen for MCL1 inhibitors: confirmation of human Bcl-xL inhibitors | GST-Bcl-xL / FITC-Bim BH3 peptide FP binding | hit rate 54% among 1,700 | inhibition, % at 10.9 µM | shares compounds with MCL1 BIM primary;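 active means inhibition above a cutoff equal to the mean inhibition of all tested compounds plus 3 SD, cut at about 30% in these data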;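 further: 0% = DMSO wells and 100% = unlabeled Bim BH3 control peptide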
MCL1 BIM confirm = confirmation of human MCL1 and BIM-BH3 interaction inhibitors | hit rate 61% among 1,700 | inhibition, % at 10.9 µM | shares compounds with MCL1 BIM primary | GST-MCL1 / FITC-Bim-BH3 fluorescence polarization;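 active means inhibition above the average of all tested compounds plus 3 SD, cut at about 40% in these data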;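 further: 0% = DMSO wells and 100% = unlabeled Bim-BH3 control peptide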
GLD1 RNA confirm = confirmation of C. elegans GLD-1 TGE RNA binding inhibitors | shares compounds with GLD-1 TGE inh | hit rate 10% among 550 | GLD-1/FL-TGE RNA fluorescence polarization, biochemical | inhibition, % at 5.96 µM | AID 2459;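 active means average inhibition across triplicates above the hit cutoff set in the primary screen, cut at about 32% in these data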;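 further: 0% = GLD-1 with RNA probe and DMSO and 100% = wells lacking GLD-1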
E coli Lon conf = confirmation of E. coli Lon protease inhibitors | shares compounds with E coli Lon inh | purified E. coli Lon, fluorescence polarization | inhibition, % at 7.94 µM | hit rate 31% among 1,400 | AID 602230; in the data active means inhibition above about 16%;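 further: 0% = enzyme with probe and DMSO and 100% = no enzyme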
An asterisk follows results filed as active; ? = inconclusive; . = no result given; + = active, no number.

SMILES	MCL1 BIM primary	GLD-1 TGE inh	BCLXL inh	MEX-5 binding	E coli Lon inh	EBV gp42 block	Bcl-xL conf	MCL1 BIM confirm	E coli Lon conf	others
CNC(=S)N(C)CCc1cc2c(c(OC)c1/C=C1/C(=O)NC(=O)N(C)C1=O)OCO2	2	-6	-6	-4	-19	-17	.	.	.
O=[N+]([O-])c1ccc(N2CCOCC2)c2c1no[n+]2[O-]	.	.	.	.	29*	.	.	.	4
N#Cc1ccc(/C=C/C(=O)O)cc1	4	55*	6	.	-1	-10	.	.	.	GLD1 RNA confirm=0
CCOc1cccc(=NC2CCCCC2)c2c(C)n(C)c(C)c12	14	-9	18	-5	90*	-1	.	.	0
C[n+]1c(-c2ccccc2)c2cc(N)ccc2c2ccc(N)cc21	+	136*	155*	-90*	154*	.	189*	+	76*
CN1C(=O)NC(=O)/C(=C/c2ccc([N+](=O)[O-])s2)C1=O	18	11	14	-11	-26	-5	.	.	.
CN1CCN(c2ncnc3c2cnn3C)CC1	30	11	39*	.	2	-12	.	.	.
COC(=O)CCCCC1SCC(NC(=O)c2ccccc2)C1Cl (stereo unspecified)	46*	38*	48*	3	-1	53*	.	.	.	GLD1 RNA confirm=19
O=C1NC(=O)N(c2ccccc2)C(=O)/C1=C\c1ccc([N+](=O)[O-])s1	35	-2	20	.	.	9	.	.	.
CCN(CC)CCN1Cc2ccccc2C1=N	36	36*	32*	2	-3	-9	.	.	.	GLD1 RNA confirm=-3
O=C(N/N=C/c1c(O)n(Cc2ccco2)c(=O)[nH]c1=O)c1ccccc1O	26	-9	6	-27*	-24	-15	.	.	.
COc1cccc2c1C(=O)c1c(O)c3c(c(O)c1C2=O)CC(O)(C(C)=NO)CC3OC1CC(N)C(O)C(C)O1 (stereo unspecified)	.	.	.	.	+	.	.	.	+
O=C(O)c1ccccc1NC(=O)N1C[C@H]2C[C@@H](C1)c1cccc(=O)n1C2	-3	5	-2	-3	-8	.	.	.	.
O=c1cc(C(F)(F)F)c2cc3c4c(c2o1)CCCN4CCC3	+	+	+	?	+	150*	179*	+	167*
CNC(=O)Oc1cccc(-c2cn3cc(OC(=O)NC)ccc3n2)c1	20	42*	22	.	35*	20	.	.	4	GLD1 RNA confirm=13
C[C@]12CC[C@H](O)C[C@@H]1CC[C@H]1[C@H]3CCC(=O)[C@@]3(C)CC[C@@H]12	.	.	.	.	-2	.	.	.	.
CC(=O)n1cc(C=C2C(=O)NC(=O)NC2=O)c2ccccc21	-3	3	3	-4	-29	.	.	.	.
CCOP(=O)(C#Cc1ccccc1)C(O)c1ccc(Br)cc1 (stereo unspecified)	7	5	3	1	1	-1	.	.	.
CCc1nc2ccc(N3CCN(C)CC3)cc2nc1CC	20	11	16	-7	13	15	.	.	.
COc1cc2c(cc1O)C[C@H]1c3c(cc(O)c(OC)c3-2)CCN1C	10	8	13	.	-6	.	.	.	.
Nc1ccc2ccc3cccc[n+]3c2c1	+	63*	+	?	+	.	+	+	+
CC(=NCC1CCCO1)c1c(O)n(C2CCCCC2)c(=O)[nH]c1=O (stereo unspecified)	4	-3	4	-3	-10	-12	.	.	.
N#CC(C#N)=Cc1ccc(O)c(O)c1	5	1	6	.	-9	.	.	.	.
Cn1cc(C=C2C(=O)NC(=O)NC2=O)c2ccccc21	+	6	+	?	117*	.	+	+	+
Cc1cc(C=C2C(=O)NC(=O)NC2=O)c(C)n1-c1ccc2c(c1)OCO2	-8	-4	3	-7	1	1	.	.	.
SMILES	MCL1 BIM primary	GLD-1 TGE inh	BCLXL inh	MEX-5 binding	E coli Lon inh	EBV gp42 block	Bcl-xL conf	MCL1 BIM confirm	E coli Lon conf	others
O=[N+]([O-])c1ccc(N2CCCCCC2)c2nonc12	149*	138*	132*	?	61*	.	108*	113*	21*
Cc1cccc(N2C(=O)NC(=O)/C(=C/c3cc4c(cc3[N+](=O)[O-])OCO4)C2=O)c1	119*	77*	118*	-69*	9	83*	.	.	.
CCOC(=O)C1(c2ccccc2)CCN(CC(=O)Nc2cccc3ccccc23)CC1	5	4	4	0	-11	-6	.	.	.
CCCCCCN=Cc1c(O)n(C)c(=O)n(C)c1=O	-2	-9	-2	2	9	-5	.	.	.
O=S(=O)(NC1CCCC1)OCC(Cl)(Cl)Cl	17	3	2	-1	2	.	.	.	.
CN1CCc2cc3c(c4c2C1Cc1ccccc1-4)OCO3 (stereo unspecified)	+	94*	166*	?	148*	.	77*	87*	99*
CCC/C=C(\CCC)C(NP(=O)(c1ccccc1)c1ccccc1)c1ccccc1 (stereo unspecified)	-9	3	-2	0	.	.	.	.	.
Cn1cc(C=O)c2nccnc21	.	.	.	.	4	.	.	.	.
Cc1cc2c(C(F)(F)F)cc(=O)oc2c2c1NCCC2	146*	112*	112*	-1	65*	-39	95*	94*	62*
N#C/C(=C\c1ccc(O)cc1)C(=O)O	.	.	.	.	-6	.	.	.	.
COc1ccc(OCC(=O)N2CCCC(N3CCN(c4ccccc4C)CC3)C2)cc1 (stereo unspecified)	-2	-3	2	1	134*	.	.	.	-4
Cc1ccsc1C(=O)C1CCCN(Cc2cnn(C(C)C)c2)C1 (stereo unspecified)	1	1	1	3	-10	0	.	.	.
CCOc1ccc(N2C(=O)/C(=C/c3ccco3)C(=O)NC2=S)cc1	-25	-22	-18	1	-21	.	.	.	.
COc1cc2c(cc1OC)-c1c(OC)c(OC)c(OC)c3ccnc(c13)C2=O	55*	41*	52*	-83*	.	33	59*	56*	.	GLD1 RNA confirm=41*
Nc1ccc2nonc2c1[N+](=O)[O-]	+	+	+	?	193*	194*	+	+	+	GLD1 RNA confirm=158*
